High-throughput results deposited in PubChem BioAssay by National Center for Advancing Translational Sciences (NCATS).
Rows were chosen to be rich in hits. Some 19% of all compounds tested hit in one or more screens of this group.
TDP1 block = blocks human tyrosyl-DNA phosphodiesterase 1; Q9NUW8; recombinant TDP1, AlphaScreen DNA substrate cleavage; Potency, µM (highest dose often 130 µM), for inactives: top-dose activity change, negative = inhibition, usual class: inhibitors; actives 0.28% (n = 350,000); AID 485290; note: potency is the fitted concentration of half-maximal effect; nearly all actives have a fitted effect of over 40% in size
Target sequence (Q9NUW8 whole entry, looked up): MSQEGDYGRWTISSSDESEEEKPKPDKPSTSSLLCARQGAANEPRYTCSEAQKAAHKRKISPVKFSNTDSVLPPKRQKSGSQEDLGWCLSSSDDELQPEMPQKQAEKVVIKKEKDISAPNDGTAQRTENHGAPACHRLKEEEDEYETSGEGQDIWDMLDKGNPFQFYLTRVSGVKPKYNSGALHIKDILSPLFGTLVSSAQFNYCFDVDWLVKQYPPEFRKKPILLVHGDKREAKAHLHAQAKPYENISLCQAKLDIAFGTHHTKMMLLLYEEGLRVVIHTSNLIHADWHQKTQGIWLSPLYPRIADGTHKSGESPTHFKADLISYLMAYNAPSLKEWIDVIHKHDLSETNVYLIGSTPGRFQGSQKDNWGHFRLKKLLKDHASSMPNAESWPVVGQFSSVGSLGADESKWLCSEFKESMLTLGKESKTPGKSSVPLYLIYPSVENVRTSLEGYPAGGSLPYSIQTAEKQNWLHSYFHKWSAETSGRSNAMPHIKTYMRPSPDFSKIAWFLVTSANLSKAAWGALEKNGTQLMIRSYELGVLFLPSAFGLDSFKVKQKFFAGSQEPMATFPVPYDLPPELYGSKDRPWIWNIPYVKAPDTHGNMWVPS
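Enzyme-compound mixtures sat 15 min at room temperature, followed by a 5 min reaction with 15 nM final substrate and 10 min with AlphaScreen beads. Recombinant human Tdp1 was used at 1 nM final.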
Giardia kill = kills Giardia lamblia | Giardia lamblia trophozoite viability | activity change, % at 7.66 µM, hits read low | actives 0.15% (n = 340,000); in the data active = activity change below about -80%; inconclusive = between about -30% and that limit;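 note: parasites exposed to compound for two days anaerobically before the ATP read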
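Luminescence from cellular ATP indicates surviving trophozoites (100 cells/well) following 48 hrs anaerobic compound treatment at 37 deg C; signal develops 15-30 min at room temperature.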
ELG1 DNA repair = inhibitors of ELG1-dependent DNA repair in HEK293T cells; HEK293T ELG1-luciferase reporter, luminescence, 16 h; DNA damage induced by 5-fluorouridine; Potency, µM (highest dose often 46.1 µM), for the others: at the highest dose activity change, negative = inhibition, most hits filed as inhibitors; actives 2.3% (n = 330,000); AID 504467; note: potency is the fitted concentration of half-maximal effect; nearly all actives have a fitted effect of over 55% in size
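Cells (2,000 per well) received 5-fluorouridine plus test compound or DMSO and were incubated 16 hr at 37 °C, 5% CO2. Luciferase activity was read by luminescence 30 min after ONE-Glo addition; signal suppression marked inhibition of damage-induced ELG1 function.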
TDP1 cell noCPT = qHTS for Inhibitors of human tyrosyl-DNA phosphodiesterase 1 (TDP1): qHTS in cells in absence of CPT | DT40 Tdp1-/- hTDP1 cells, no CPT, ATP luminescence, 48 h | actives 15% (n = 420,000) | AID 686978, 2013 | Potency, µM (top dose mostly 46.2 µM), for inactives: at the highest dose activity change, negative = growth inhibition, actives largely listed as inhibitors; note: potency is the fitted concentration of half-maximal effect; nearly all actives have a fitted effect of over 55% in size
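Growth of hTDP1-complemented DT40 Tdp1-knockout cells is measured by ATP luminescence after at least 48 hr compound exposure at 37 °C, with DMSO substituting for the 20 nM CPT used in the parallel screen.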
IL1B secr inh = inhibitors of inflammasome signaling (IL-1 beta secretion); THP-1 LPS/ATP IL-1B secretion, AlphaLISA, 16 h; active compounds read low; actives 4.7% (n = 360,000); AID 743279; activity change, % at 57.5 µM; in the data active = activity change below about -50%; inconclusive = mostly about -30% to -49%
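Secreted IL-1B measured by AlphaLISA bead assay after 16 h compound exposure of THP-1 cells; compounds (final up to 57.5 uM) added 1 h before LPS (250 ng/mL) and ATP (1.25 mM) stimulation; lower signal means less secretion.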
DT40 TDP1 CPT = growth inhibition of DT40 Tdp1-/-;hTDP1 cells with camptothecin (screen for TDP1 inhibitors) | chicken DT40 Tdp1-/-;hTDP1 cells + 20 nM CPT, ATP luminescence, 48 h | Potency, µM (titrated, usually from 46.2 µM), for inactives: at the top dose activity change, negative = growth inhibition, hits mostly inhibitors | actives 12% (n = 420,000) | AID 686979; note: potency is the fitted concentration of half-maximal effect; nearly all actives have a fitted effect of over 55% in size
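Cell growth measured by CellTiter-Glo luminescence after a minimum 48 h, 37 C compound exposure with 20 nM CPT in Tdp1-knockout DT40 cells stably expressing hTDP1, seeded 400/well; qHTS titration format.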
Numbers without * were called inactive; ? = inconclusive; / = no result given. Unless noted, calls come from the whole dose curve; as a rule, active = well fitted curve in the direction sought with a large enough effect; inconclusive = small, poorly fitted or top-dose-only effect, or another doubt; inactive = no such curve, though single readings can be large; an effect the other way counts as inactive or inconclusive. % is set by controls: 0 for no effect and ±100 for the full control effect.

SMILES	TDP1 block	Giardia kill	ELG1 DNA repair	TDP1 cell noCPT	IL1B secr inh	DT40 TDP1 CPT
CCCCCCCCCCCCN1C/C(=C\C(=O)OCC)c2ccccc2S1(=O)=O	/	-4.0	-8.2%	11.2µM*	24.6	15.8µM*
CCn1cc(C(=O)O)c(=O)c2cnc(N3CCN(C(=S)Nc4ccccc4C(F)(F)F)CC3)nc21	5.2%	7.2	14.6µM*	29.1µM*	-10.5	-29.8%
O=C(CCS(=O)(=O)c1cc2c(cc1Cl)NC(=O)CO2)NCCc1ccc(Cl)cc1	0.0%	/	/	/	/	/
CC(=O)c1ccc(-c2cc([C@H]3[C@H]4C=CC[C@@H](C)[C@@H]4C(=O)N3Cc3ccccc3)ccc2F)cc1	2.4%	-22.7	-15.0%	13µM*	-23.1	14.6µM*
CN(C)CCCN(C(=O)COc1ccc(Cl)cc1)c1nc2ccc(F)cc2s1	-4.9%	0.4	20.9%	-21.4%	-65.1*	-10.7%
O=C(c1cnc2ccccc2n1)N1CCN(c2ccc(C(F)(F)F)cn2)CC1	3.7%	8.9	-7.1%	-20.1%	44.8	-18.8%
COc1ccc(-c2oc3ncnc(NCCN4CCOCC4)c3c2-c2ccc(OC)cc2)cc1	1.0%	6.4	?	14.6µM*	18.0	?
COc1ccc(-c2noc(CN(C)Cc3ccccc3)n2)cc1	/	-11.0	2.4%	18.4µM*	23.5	-15.7%
COC(=O)CCN(c1ccccc1)S(=O)(=O)c1cc(-c2cc(C)no2)ccc1C	0.4%	-3.5	-11.9%	?	29.6	-23.3%
CC1Sc2ccc(S(=O)(=O)CCC(=O)N(C)Cc3ccccc3)cc2NC1=O (centres undefined)	/	4.7	-3.8%	?	28.6	18.4µM*
COc1ccc(COc2ccc3c(C)cc(=O)oc3c2)cc1	1.4%	6.8	?	?	-6.6	?
CCOC(=O)C(C)Sc1nc2c(cnn2-c2ccc(F)cc2)c(=O)[nH]1 (centres undefined)	/	-12.0	-3.4%	?	74.7	20.6µM*
CSc1ccccc1C(=O)Nc1ccc(C)c(C)c1	-0.5%	0.7	?	?	-8.8	?
CCc1ccc(NC(=O)CSc2ccc(-c3ccccn3)nn2)cc1	-1.6%	25.6	?	23.1µM*	264.9	?
CCOC(=O)C1=C(CN2CCN(c3cc(C)ccc3C)CC2)NC(=O)NC1c1ccc(Cl)cc1 (centres undefined)	7.0%	/	/	16.4µM*	/	?
CC(C)(C)OC(=O)N1CCC(NC(=O)c2nc[nH]c2C(=O)N2CCN(c3ccccc3)CC2)CC1	10.0%	-9.9	-5.6%	?	-12.9	?
S=c1[nH]nc(Cc2sc(-c3ccccc3)nc2-c2ccccc2)o1	9.6%	-29.4	-0.8%	?	3.9	7.5%
CC(C)(C)NC(=O)C(c1cccc2ccccc12)n1c(=O)c(-c2ccccc2)nc2ccccc21 (centres undefined)	/	/	/	0.13µM*	17.0	20.6µM*
COc1ccc(/C=N/NC(=O)c2ccco2)cc1Cn1nc(C)cc1C	-2.4%	2.8	21.4%	-21.1%	18.9	-2.3%
COc1ccccc1NC(=O)CSc1nnc(CC(=O)Nc2ccccc2)n1C	-4.5%	-15.1	13.3%	-8.0%	-50.2*	-29.7%
CC12CCC(C(=O)N(CSC(=S)N/N=C\c3ccccc3)C1=O)C2(C)C (centres undefined)	2.5%	-18.4	-4.4%	4.61µM*	20.7	5.8µM*
COc1ccc(-c2csc(NC(C)c3nc4cc(Cl)c(Cl)cc4n3CCCO)n2)cc1 (centres undefined)	/	16.9	/	14.6µM*	-25.6	?
O=C(NC1CCN(S(=O)(=O)c2cccc(F)c2)CC1)c1cccc(F)c1	/	-6.2	-12.5%	4.9%	-16.0	-20.8%
CS(=O)(=O)Nc1cccc(-c2cncnc2NCc2cccnc2)c1	/	/	/	3.4%	/	12.7%
COc1ccc2c(=O)c3c(=O)n(CCc4ccccc4)c(C(C)C)nc3oc2c1	4.8%	-20.1	-27.4%	14.6µM*	12.4	25.9µM*
SMILES	TDP1 block	Giardia kill	ELG1 DNA repair	TDP1 cell noCPT	IL1B secr inh	DT40 TDP1 CPT
Cc1ccc(C(=O)Nc2cccc(C(=O)OCc3cc(=O)n4nc(C5CC5)sc4n3)c2)cc1	3.8%	/	/	-16.1%	/	2.3%
CCOc1ccc2c(c1)C(NC(C)=O)C(=O)N2CCN1CCOCC1 (centres undefined)	/	-4.9	5.8%	14.6µM*	8.3	?
COc1ccc(N2CCN(C(=O)[C@H](Cc3c[nH]c4ccccc34)NC(C)=O)CC2)cc1	0.0%	13.2	-9.9%	-1.8%	13.1	-3.8%
O=C(c1cnccn1)N1CCC2(CC1)CN(c1ncccn1)C2	/	/	/	1.3%	/	1.7%
CC(C)NC(=O)C1(C)CCN1C/C=C/c1ccccc1 (centres undefined)	/	/	/	?	21.1	?
Cn1nc(-c2ccc(Cl)cc2)c2cc(C(=O)NCCCN3CCCC3)sc21	6.5%	-17.4	?	23.1µM*	-88.7*	?
C=C1CC[C@@H]2[C@](C)(CO)[C@H](O)CC[C@@]2(C)[C@@H]1C/C=C1/C(=O)OCC1O (some centres undefined)	/	1.8	/	8.2µM*	-87.2*	14.6µM*
C=CCCN([C@@H](C)C(=O)OC)S(=O)(=O)c1ccccc1Br	/	7.7	-1.4%	?	34.2	-20.0%
Cc1cc(C)n(C(C)CNS(=O)(=O)c2ccc(Cl)cc2)n1 (centres undefined)	4.8%	-23.1	2.5%	-7.6%	0.8	6.7%
Cc1cc(C)c2cc(C#N)c(N3CCCC3)nc2c1	7.1%	-15.7	2.9%	?	-9.5	-13.8%
N=C(N)c1ccc(OCCCOc2ccc(C(=N)N)cc2)cc1	/	/	/	6.68µM*	/	6.68µM*
CSCCC(NC(=O)COc1ccccc1)C(=O)N1CCN(c2ccccc2O)CC1 (centres undefined)	/	14.8	-4.6%	?	-6.3	-20.2%
COc1ccccc1C(=O)NC(=O)Nc1cccc(Cl)c1	/	-10.6	?	?	-3.0	-6.8%
CCc1ccccc1-n1c(SCC(=O)Nc2ccc(C)cc2)nc2n[nH]c(C)c2c1=N	1.9%	/	/	5.17µM*	/	7.31µM*
CCOc1ccc2oc(C(=O)N3CCN(Cc4ccccc4)CC3)c(C)c2c1	8.4%	-7.6	-28.7%	?	?	?
COc1ccc([C@H]2[C@H](c3ccccc3)C(=O)N2Cc2ccccc2)cc1COc1ccc(NC(C)=O)cc1	0.3%	/	/	/	/	/
